Data as given in the supplement of paper PMC11732987, “Enantioselective OTUD7B fragment discovery through chemoproteomics screening and high-throughput optimisation” (Communications Chemistry, 2025).

Tests used:
Assay in all cases: log2 ratio of Biotin-Ahx-Ub-VS probe labelling (fragment/DMSO); higher = less target engagement (more negative = stronger competition), active = hit call of the paper (q ≤ 0.05, log2 ratio ≤ -1)
Settings in all cases: compound concentration: 200 uM; treatment time: 3 h
USP34 = USP34 (UniProt Q70CQ2)
How it was run: (§1)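 HEK293T lysate, 495 µg per sample in Tris/CHAPS/IGEPAL buffer with protease inhibitors, was treated in triplicate with fragment at 200 µM or vehicle for 3 h and then with Biotin-Ahx-Ub-VS at 0.5 µM final for 1 h. Labelled DUBs were NeutrAvidin-enriched, digested with LysC and trypsin, and run by diaPASEF LC-MS/MS. Spectronaut label-free quantities were global-median-normalised, and values are average log2 fragment/vehicle ratios by unpaired t-test on proteins with ≥2 unique peptides.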

USP36 = biological target: T1, USP36 (UniProt Q9P275)
T1 sequence (whole entry): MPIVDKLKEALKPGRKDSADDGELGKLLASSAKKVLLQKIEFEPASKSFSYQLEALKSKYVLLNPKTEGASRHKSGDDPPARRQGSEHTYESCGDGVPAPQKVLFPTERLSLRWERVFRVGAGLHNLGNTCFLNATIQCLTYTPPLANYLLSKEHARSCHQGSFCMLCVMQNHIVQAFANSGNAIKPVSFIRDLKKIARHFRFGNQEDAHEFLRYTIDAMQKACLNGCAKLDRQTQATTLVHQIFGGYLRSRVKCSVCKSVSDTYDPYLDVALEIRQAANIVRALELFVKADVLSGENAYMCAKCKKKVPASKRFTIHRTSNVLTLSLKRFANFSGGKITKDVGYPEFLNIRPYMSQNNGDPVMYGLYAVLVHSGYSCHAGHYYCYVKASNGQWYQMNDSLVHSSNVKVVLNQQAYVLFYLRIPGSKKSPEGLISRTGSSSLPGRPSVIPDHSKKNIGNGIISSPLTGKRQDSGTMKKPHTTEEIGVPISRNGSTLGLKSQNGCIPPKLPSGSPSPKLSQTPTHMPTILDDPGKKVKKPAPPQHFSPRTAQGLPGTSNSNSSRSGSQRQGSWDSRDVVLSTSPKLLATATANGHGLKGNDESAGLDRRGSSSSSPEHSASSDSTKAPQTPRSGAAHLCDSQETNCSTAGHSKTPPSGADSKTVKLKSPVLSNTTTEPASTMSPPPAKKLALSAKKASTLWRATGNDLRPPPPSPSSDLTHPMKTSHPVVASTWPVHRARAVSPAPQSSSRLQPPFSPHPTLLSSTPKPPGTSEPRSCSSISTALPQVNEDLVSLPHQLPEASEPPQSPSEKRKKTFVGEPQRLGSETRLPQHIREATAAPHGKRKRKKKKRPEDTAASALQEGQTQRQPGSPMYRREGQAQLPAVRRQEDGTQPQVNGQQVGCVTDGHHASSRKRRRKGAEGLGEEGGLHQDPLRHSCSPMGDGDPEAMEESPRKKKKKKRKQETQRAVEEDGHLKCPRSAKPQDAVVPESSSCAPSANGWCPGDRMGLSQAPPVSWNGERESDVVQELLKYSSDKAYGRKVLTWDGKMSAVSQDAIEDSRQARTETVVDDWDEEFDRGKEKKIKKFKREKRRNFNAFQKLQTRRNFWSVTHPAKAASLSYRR
How it was run: as §1

USP38 = biological target: T2, USP38 (UniProt Q8NB14)
T2 sequence (whole entry): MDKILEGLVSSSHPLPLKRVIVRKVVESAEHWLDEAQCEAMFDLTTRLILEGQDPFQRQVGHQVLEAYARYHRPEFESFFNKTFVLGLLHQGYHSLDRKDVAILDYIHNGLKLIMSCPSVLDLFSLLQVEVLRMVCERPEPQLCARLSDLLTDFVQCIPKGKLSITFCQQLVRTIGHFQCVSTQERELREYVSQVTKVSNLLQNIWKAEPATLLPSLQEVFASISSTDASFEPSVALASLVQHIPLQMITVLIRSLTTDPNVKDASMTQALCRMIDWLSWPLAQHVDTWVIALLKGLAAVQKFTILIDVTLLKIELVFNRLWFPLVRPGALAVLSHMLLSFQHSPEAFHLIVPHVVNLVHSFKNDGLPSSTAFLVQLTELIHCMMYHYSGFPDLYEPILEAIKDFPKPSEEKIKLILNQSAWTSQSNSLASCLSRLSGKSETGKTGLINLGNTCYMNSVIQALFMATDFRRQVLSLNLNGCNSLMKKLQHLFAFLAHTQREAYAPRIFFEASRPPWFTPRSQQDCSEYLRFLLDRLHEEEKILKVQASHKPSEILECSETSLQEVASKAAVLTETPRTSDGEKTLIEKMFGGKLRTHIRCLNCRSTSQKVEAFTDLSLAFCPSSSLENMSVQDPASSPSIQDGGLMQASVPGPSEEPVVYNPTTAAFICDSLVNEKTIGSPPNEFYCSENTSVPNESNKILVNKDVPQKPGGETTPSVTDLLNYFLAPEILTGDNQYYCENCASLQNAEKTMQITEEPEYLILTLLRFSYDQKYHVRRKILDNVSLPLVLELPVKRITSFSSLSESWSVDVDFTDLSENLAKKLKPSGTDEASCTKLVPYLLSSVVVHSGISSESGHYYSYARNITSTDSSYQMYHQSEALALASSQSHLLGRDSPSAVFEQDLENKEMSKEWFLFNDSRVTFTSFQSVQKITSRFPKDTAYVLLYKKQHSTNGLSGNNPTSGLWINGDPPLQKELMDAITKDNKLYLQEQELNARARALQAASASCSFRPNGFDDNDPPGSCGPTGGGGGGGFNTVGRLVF
How it was run: as §1

USP39 = biological target: T3, USP39 (UniProt Q53GS9)
T3 sequence (whole entry): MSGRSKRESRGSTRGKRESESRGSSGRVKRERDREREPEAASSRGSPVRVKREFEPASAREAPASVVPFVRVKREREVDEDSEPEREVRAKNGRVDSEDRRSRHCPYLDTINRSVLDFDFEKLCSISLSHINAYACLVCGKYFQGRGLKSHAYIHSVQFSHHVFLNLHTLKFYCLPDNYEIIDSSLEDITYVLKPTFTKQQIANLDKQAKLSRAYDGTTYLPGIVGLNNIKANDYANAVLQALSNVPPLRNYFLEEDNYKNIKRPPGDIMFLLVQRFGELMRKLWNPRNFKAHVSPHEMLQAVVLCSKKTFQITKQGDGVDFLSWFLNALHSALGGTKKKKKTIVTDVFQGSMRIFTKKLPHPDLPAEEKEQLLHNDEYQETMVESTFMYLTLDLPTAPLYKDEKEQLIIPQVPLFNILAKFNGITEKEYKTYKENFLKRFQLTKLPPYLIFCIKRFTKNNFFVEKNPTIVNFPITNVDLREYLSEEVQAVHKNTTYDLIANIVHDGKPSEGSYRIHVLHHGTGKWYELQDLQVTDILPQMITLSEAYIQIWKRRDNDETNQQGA
How it was run: as §1

USP4 = biological target: T4, USP4 (UniProt Q13107)
T4 sequence (whole entry): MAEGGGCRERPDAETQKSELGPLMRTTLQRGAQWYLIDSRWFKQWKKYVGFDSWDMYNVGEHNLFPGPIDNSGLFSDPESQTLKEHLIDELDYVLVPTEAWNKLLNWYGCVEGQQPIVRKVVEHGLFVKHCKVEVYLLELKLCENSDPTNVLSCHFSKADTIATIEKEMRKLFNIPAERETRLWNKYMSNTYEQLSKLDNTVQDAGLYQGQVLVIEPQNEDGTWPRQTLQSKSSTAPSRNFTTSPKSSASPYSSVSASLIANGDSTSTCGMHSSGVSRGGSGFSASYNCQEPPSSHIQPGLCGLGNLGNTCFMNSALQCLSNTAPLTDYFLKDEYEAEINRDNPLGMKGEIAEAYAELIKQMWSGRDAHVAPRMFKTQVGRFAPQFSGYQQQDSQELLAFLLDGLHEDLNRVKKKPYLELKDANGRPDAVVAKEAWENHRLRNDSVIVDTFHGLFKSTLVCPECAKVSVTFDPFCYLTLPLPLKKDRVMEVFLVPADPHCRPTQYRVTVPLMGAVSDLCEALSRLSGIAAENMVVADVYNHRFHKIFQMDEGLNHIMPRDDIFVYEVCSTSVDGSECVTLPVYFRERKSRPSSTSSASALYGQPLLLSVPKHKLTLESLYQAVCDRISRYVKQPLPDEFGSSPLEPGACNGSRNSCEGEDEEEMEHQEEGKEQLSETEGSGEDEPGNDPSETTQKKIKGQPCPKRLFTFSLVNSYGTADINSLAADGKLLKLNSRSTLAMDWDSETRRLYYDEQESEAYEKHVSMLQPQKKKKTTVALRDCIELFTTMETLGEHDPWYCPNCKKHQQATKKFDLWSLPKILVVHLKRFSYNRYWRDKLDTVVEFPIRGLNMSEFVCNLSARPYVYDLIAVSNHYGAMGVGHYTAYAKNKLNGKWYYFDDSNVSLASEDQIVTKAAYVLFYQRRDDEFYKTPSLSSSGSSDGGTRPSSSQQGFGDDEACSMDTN
How it was run: as §1

Measured: log2 ratio of Biotin-Ahx-Ub-VS probe labelling

USP34, sequence (Q70CQ2 whole entry, the tested form may be a part): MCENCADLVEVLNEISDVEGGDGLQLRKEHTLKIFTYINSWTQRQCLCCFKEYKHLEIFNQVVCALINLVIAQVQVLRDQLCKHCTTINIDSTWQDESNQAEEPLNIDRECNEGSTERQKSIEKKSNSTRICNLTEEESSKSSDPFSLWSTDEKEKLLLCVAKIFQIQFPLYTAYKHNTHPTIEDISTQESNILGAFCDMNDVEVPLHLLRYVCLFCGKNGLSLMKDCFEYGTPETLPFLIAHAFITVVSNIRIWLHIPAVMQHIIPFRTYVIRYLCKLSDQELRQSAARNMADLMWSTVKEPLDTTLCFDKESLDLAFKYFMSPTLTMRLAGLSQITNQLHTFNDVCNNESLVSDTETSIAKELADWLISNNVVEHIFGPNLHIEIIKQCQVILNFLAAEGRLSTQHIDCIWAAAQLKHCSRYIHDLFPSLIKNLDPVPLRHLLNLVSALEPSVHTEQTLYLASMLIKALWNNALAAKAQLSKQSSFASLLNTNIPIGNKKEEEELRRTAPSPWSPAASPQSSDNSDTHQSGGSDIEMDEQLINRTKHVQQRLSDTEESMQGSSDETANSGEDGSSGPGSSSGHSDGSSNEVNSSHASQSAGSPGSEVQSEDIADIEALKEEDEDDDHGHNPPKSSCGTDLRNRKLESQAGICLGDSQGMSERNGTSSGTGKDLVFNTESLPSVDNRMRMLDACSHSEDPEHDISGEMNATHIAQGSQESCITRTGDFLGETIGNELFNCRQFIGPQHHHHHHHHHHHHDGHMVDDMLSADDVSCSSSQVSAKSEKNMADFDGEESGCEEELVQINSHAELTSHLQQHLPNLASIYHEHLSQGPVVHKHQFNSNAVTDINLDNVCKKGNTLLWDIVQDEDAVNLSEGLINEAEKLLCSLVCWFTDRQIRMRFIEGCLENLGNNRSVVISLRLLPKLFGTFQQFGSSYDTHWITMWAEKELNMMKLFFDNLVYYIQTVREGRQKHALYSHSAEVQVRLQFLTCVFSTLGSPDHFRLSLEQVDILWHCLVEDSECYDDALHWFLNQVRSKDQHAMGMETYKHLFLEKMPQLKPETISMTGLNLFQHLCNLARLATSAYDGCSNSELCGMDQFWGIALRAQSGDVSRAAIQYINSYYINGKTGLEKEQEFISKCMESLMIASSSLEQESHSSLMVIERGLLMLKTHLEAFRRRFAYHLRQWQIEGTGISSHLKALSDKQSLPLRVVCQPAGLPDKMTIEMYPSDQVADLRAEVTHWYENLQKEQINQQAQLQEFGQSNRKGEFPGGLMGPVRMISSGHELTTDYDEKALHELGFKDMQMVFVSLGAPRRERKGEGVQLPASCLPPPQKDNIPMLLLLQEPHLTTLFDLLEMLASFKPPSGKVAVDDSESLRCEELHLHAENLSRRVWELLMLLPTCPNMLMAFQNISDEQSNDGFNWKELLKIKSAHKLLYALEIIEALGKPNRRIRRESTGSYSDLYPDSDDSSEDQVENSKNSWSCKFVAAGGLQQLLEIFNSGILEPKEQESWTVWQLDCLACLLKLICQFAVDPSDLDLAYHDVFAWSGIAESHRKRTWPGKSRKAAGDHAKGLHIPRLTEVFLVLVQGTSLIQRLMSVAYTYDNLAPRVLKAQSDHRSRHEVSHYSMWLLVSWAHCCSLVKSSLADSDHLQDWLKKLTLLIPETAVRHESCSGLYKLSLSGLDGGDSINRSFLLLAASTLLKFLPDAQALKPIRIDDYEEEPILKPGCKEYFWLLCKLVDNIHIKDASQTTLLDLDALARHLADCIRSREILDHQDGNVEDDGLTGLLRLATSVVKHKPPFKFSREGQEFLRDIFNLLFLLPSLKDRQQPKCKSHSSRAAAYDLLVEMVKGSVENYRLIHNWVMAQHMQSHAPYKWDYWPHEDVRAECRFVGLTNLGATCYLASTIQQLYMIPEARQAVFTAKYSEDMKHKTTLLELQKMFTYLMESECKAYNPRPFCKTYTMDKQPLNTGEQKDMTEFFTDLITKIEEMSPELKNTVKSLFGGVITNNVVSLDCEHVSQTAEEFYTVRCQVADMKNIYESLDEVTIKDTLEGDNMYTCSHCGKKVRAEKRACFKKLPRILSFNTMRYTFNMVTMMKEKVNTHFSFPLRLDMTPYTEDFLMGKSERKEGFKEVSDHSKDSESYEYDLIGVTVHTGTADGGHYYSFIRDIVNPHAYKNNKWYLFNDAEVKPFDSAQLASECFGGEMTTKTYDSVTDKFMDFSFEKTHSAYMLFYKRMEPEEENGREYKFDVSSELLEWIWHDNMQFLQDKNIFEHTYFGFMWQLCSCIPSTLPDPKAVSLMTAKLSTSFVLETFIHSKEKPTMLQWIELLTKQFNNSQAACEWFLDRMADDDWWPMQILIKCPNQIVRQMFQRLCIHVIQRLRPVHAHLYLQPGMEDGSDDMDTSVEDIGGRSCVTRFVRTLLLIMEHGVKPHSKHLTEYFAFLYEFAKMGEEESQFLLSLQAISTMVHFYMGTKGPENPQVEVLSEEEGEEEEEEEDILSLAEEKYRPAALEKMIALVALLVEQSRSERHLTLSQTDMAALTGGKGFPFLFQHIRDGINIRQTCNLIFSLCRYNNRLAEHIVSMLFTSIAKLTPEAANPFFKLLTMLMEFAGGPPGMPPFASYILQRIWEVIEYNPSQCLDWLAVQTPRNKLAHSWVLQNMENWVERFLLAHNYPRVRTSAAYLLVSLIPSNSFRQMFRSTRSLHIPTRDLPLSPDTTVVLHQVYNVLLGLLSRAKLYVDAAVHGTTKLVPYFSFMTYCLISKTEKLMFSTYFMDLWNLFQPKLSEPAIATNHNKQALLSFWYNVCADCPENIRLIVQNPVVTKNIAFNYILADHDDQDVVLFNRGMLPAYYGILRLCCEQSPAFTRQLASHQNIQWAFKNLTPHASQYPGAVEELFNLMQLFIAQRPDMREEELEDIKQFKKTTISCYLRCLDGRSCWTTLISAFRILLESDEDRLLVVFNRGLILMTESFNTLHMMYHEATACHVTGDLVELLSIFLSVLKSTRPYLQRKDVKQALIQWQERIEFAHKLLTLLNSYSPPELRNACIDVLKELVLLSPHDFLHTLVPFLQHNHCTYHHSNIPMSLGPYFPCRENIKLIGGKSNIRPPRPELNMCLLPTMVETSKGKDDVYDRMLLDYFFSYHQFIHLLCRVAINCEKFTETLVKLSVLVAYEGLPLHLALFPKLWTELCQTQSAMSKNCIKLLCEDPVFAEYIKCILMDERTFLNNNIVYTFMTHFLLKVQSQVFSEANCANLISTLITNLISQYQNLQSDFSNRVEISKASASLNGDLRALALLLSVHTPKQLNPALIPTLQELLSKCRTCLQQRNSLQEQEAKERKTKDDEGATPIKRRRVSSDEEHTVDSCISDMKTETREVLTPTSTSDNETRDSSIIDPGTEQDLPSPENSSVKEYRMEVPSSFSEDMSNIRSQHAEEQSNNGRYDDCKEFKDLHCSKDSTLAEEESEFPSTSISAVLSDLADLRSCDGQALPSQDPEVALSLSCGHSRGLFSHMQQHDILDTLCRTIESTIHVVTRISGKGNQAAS

NC(=O)C(Cc1ccccc1)NC(=O)CCl (stereo not given)
inactive: USP34 -0.217 | USP36 0.0618 | USP38 -0.0263 | USP39 -0.257 | USP4 0.0089
